# In paper PMC8384837, “Expanding the binding specificity for RNA recognition by a PUF domain”:
# Columns and labels:
# Assay in all cases: yeast three-hybrid, YBZ-1, SC-Leu-His + 0.5 mM 3-AT, 4 days
# Settings in all cases: tags: N-Gal4 AD-HA kept; label: inside an RPR1-promoter hybrid RNA with tandem MS2 sites; ssRNA
# PUM1 PUF domain R8-PWV = PUM1 PUF domain R8-PWV (Homo sapiens, UniProt Q14671 828-1176, N1122P;Y1123W;Q1126V)
# In short: (§1)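 Sequencing with Illumina followed PCR amplification of the repeat regions from transformants grown four days on SC-Leu (input) or SC-Leu-His + 0.5 mM 3-AT (selection). The transformants were strain YBZ-1 with a LexA–MS2 coat fusion and a HIS3 reporter, carrying Pumilio-1 PUF domain libraries and matching RNA elements. The interaction score is the log change in variant frequency from input to selection, computed in log2 with a pseudocount of 1 for absent variants.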
# PUM1 PUF domain R3-VRE = PUM1 PUF domain R3-VRE (Homo sapiens, UniProt Q14671 828-1176, C935V;Q939E)
# PUM1 PUF domain R3-VRE, sequence (Q14671 828-1176 C935V/Q939E): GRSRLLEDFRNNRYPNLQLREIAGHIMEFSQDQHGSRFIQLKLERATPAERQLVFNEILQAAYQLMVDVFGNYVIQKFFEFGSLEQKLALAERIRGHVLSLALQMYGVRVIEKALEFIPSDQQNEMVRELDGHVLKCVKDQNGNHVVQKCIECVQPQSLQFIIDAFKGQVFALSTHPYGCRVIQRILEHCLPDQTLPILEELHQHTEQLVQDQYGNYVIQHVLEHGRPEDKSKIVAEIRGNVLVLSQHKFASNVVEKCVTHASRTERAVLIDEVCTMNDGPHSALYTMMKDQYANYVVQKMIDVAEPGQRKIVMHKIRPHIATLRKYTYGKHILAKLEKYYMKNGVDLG
# In short: as §1
# PUM1 PUF domain R5-GRL = PUM1 PUF domain R5-GRL (Homo sapiens, UniProt Q14671 828-1176, C1007G;Q1011L)
# PUM1 PUF domain R5-GRL, sequence (Q14671 828-1176 C1007G/Q1011L): as the sequence (Q14671 828-1176 C935V/Q939E) above, with V108C, E112Q, C180G, Q184L counted along it
# In short: as §1
# PUM1 PUF domain R4-TRA = PUM1 PUF domain R4-TRA (Homo sapiens, UniProt Q14671 828-1176, N971T;H972R;Q975A)
# PUM1 PUF domain R4-TRA, sequence (Q14671 828-1176 N971T/H972R/Q975A): as the sequence (Q14671 828-1176 C935V/Q939E) above, with V108C, E112Q, N144T, H145R, Q148A counted along it
# In short: as §1
# PUM1 PUF domain R3-RVK = PUM1 PUF domain R3-RVK (Homo sapiens, UniProt Q14671 828-1176, C935R;R936V;Q939K)
# PUM1 PUF domain R3-RVK, sequence (Q14671 828-1176 C935R/R936V/Q939K): as the sequence (Q14671 828-1176 C935V/Q939E) above, with V108R, R109V, E112K counted along it
# In short: as §1
# PUM1 PUF domain R3-PRQ = PUM1 PUF domain R3-PRQ (Homo sapiens, UniProt Q14671 828-1176, C935P)
# PUM1 PUF domain R3-PRQ, sequence (Q14671 828-1176 C935P): as the sequence (Q14671 828-1176 C935V/Q939E) above, with V108P, E112Q counted along it
# In short: as §1
# PUM1 PUF domain R8-VFR = PUM1 PUF domain R8-VFR (Homo sapiens, UniProt Q14671 828-1176, N1122V;Y1123F;Q1126R)
# PUM1 PUF domain R8-VFR, sequence (Q14671 828-1176 N1122V/Y1123F/Q1126R): as the sequence (Q14671 828-1176 C935V/Q939E) above, with V108C, E112Q, N295V, Y296F, Q299R counted along it
# In short: as §1
# PUM1 PUF domain R8-LFW = PUM1 PUF domain R8-LFW (Homo sapiens, UniProt Q14671 828-1176, N1122L;Y1123F;Q1126W)
# PUM1 PUF domain R8-LFW, sequence (Q14671 828-1176 N1122L/Y1123F/Q1126W): as the sequence (Q14671 828-1176 C935V/Q939E) above, with V108C, E112Q, N295L, Y296F, Q299W counted along it
# In short: as §1
# PUM1 PUF domain R3-LWM = PUM1 PUF domain R3-LWM (Homo sapiens, UniProt Q14671 828-1176, C935L;R936W;Q939M)
# PUM1 PUF domain R3-LWM, sequence (Q14671 828-1176 C935L/R936W/Q939M): as the sequence (Q14671 828-1176 C935V/Q939E) above, with V108L, R109W, E112M counted along it
# In short: as §1
# PUM1 PUF domain R3-MYD = PUM1 PUF domain R3-MYD (Homo sapiens, UniProt Q14671 828-1176, C935M;R936Y;Q939D)
# PUM1 PUF domain R3-MYD, sequence (Q14671 828-1176 C935M/R936Y/Q939D): as the sequence (Q14671 828-1176 C935V/Q939E) above, with V108M, R109Y, E112D counted along it
# In short: as §1
# PUM1 PUF domain R5-KAV = PUM1 PUF domain R5-KAV (Homo sapiens, UniProt Q14671 828-1176, C1007K;R1008A;Q1011V)
# PUM1 PUF domain R5-KAV, sequence (Q14671 828-1176 C1007K/R1008A/Q1011V): as the sequence (Q14671 828-1176 C935V/Q939E) above, with V108C, E112Q, C180K, R181A, Q184V counted along it
# In short: as §1
# PUM1 PUF domain R1-RWV = PUM1 PUF domain R1-RWV (Homo sapiens, UniProt Q14671 828-1176, S863R;R864W;Q867V)
# PUM1 PUF domain R1-RWV, sequence (Q14671 828-1176 S863R/R864W/Q867V): as the sequence (Q14671 828-1176 C935V/Q939E) above, with S36R, R37W, Q40V, V108C, E112Q counted along it
# In short: as §1
# PUM1 PUF domain R1-KRV = PUM1 PUF domain R1-KRV (Homo sapiens, UniProt Q14671 828-1176, S863K;Q867V)
# PUM1 PUF domain R1-KRV, sequence (Q14671 828-1176 S863K/Q867V): as the sequence (Q14671 828-1176 C935V/Q939E) above, with S36K, Q40V, V108C, E112Q counted along it
# In short: as §1
# PUM1 PUF domain R1-TRK = PUM1 PUF domain R1-TRK (Homo sapiens, UniProt Q14671 828-1176, S863T;Q867K)
# PUM1 PUF domain R1-TRK, sequence (Q14671 828-1176 S863T/Q867K): as the sequence (Q14671 828-1176 C935V/Q939E) above, with S36T, Q40K, V108C, E112Q counted along it
# In short: as §1
# PUM1 PUF domain R1-TKR = PUM1 PUF domain R1-TKR (Homo sapiens, UniProt Q14671 828-1176, S863T;R864K;Q867R)
# PUM1 PUF domain R1-TKR, sequence (Q14671 828-1176 S863T/R864K/Q867R): as the sequence (Q14671 828-1176 C935V/Q939E) above, with S36T, R37K, Q40R, V108C, E112Q counted along it
# In short: as §1
# PUM1 PUF domain R4-LHR = PUM1 PUF domain R4-LHR (Homo sapiens, UniProt Q14671 828-1176, N971L;Q975R)
# PUM1 PUF domain R4-LHR, sequence (Q14671 828-1176 N971L/Q975R): as the sequence (Q14671 828-1176 C935V/Q939E) above, with V108C, E112Q, N144L, Q148R counted along it
# In short: as §1
# PUM1 PUF domain R4-PWA = PUM1 PUF domain R4-PWA (Homo sapiens, UniProt Q14671 828-1176, N971P;H972W;Q975A)
# PUM1 PUF domain R4-PWA, sequence (Q14671 828-1176 N971P/H972W/Q975A): as the sequence (Q14671 828-1176 C935V/Q939E) above, with V108C, E112Q, N144P, H145W, Q148A counted along it
# In short: as §1
# PUM1 PUF domain R4-PYR = PUM1 PUF domain R4-PYR (Homo sapiens, UniProt Q14671 828-1176, N971P;H972Y;Q975R)
# PUM1 PUF domain R4-PYR, sequence (Q14671 828-1176 N971P/H972Y/Q975R): as the sequence (Q14671 828-1176 C935V/Q939E) above, with V108C, E112Q, N144P, H145Y, Q148R counted along it
# In short: as §1
# PUM1 PUF domain R3-GCD = PUM1 PUF domain R3-GCD (Homo sapiens, UniProt Q14671 828-1176, C935G;R936C;Q939D)
# PUM1 PUF domain R3-GCD, sequence (Q14671 828-1176 C935G/R936C/Q939D): as the sequence (Q14671 828-1176 C935V/Q939E) above, with V108G, R109C, E112D counted along it
# In short: as §1
# PUM1 PUF domain R3-SND = PUM1 PUF domain R3-SND (Homo sapiens, UniProt Q14671 828-1176, C935S;R936N;Q939D)
# PUM1 PUF domain R3-SND, sequence (Q14671 828-1176 C935S/R936N/Q939D): as the sequence (Q14671 828-1176 C935V/Q939E) above, with V108S, R109N, E112D counted along it
# In short: as §1
# PUM1 PUF domain R8-PWV, sequence (Q14671 828-1176 N1122P/Y1123W/Q1126V): as the sequence (Q14671 828-1176 C935V/Q939E) above, with V108C, E112Q, N295P, Y296W, Q299V counted along it
sequence,measurement,setting,value
GGCUAGAACUAGUGGAUCCCCCGGCGCCCGGCGGCUCGAGCCCGGGUAAGUGUAAAUAGUCUGCAUGCCGCCGGGCGCCAUGCCUGCAGGUCGACUCUAGAAAACAUG,binding signal,PUM1 PUF domain R8-PWV,3.54 log2 enrichment (interaction score)
same,binding signal,PUM1 PUF domain R3-VRE,3.18 log2 enrichment (interaction score)
same,binding signal,PUM1 PUF domain R5-GRL,3.74 log2 enrichment (interaction score)
same,binding signal,PUM1 PUF domain R4-TRA,3.73 log2 enrichment (interaction score)
same,binding signal,PUM1 PUF domain R3-RVK,2.2 log2 enrichment (interaction score)
same,binding signal,PUM1 PUF domain R3-PRQ,4.52 log2 enrichment (interaction score)
same,binding signal,PUM1 PUF domain R8-VFR,3.9 log2 enrichment (interaction score)
same,binding signal,PUM1 PUF domain R8-LFW,2.5 log2 enrichment (interaction score)
GGCUAGAACUAGUGGAUCCCCCGGCGCCCGGCGGCUCGAGCCCGGGUAAGUGUAAUUAGUCUGCAUGCCGCCGGGCGCCAUGCCUGCAGGUCGACUCUAGAAAACAUG,binding signal,PUM1 PUF domain R3-LWM,4.35 log2 enrichment (interaction score)
same,binding signal,PUM1 PUF domain R3-RVK,5.35 log2 enrichment (interaction score)
same,binding signal,PUM1 PUF domain R3-MYD,2.42 log2 enrichment (interaction score)
GGCUAGAACUAGUGGAUCCCCCGGCGCCCGGCGGCUCGAGCCCGGGUAAGUGUCAAUAGUCUGCAUGCCGCCGGGCGCCAUGCCUGCAGGUCGACUCUAGAAAACAUG,binding signal,PUM1 PUF domain R5-KAV,4 log2 enrichment (interaction score)
GGCUAGAACUAGUGGAUCCCCCGGCGCCCGGCGGCUCGAGCCCGGGUAAGUGUGAAUAGUCUGCAUGCCGCCGGGCGCCAUGCCUGCAGGUCGACUCUAGAAAACAUG,binding signal,PUM1 PUF domain R5-GRL,1.44 log2 enrichment (interaction score)
GGCUAGAACUAGUGGAUCCCCCGGCGCCCGGCGGCUCGAGCCCGGGUAAGUGUAAAUUGUCUGCAUGCCGCCGGGCGCCAUGCCUGCAGGUCGACUCUAGAAAACAUG,binding signal,PUM1 PUF domain R1-RWV,2.59 log2 enrichment (interaction score)
same,binding signal,PUM1 PUF domain R1-KRV,6.82 log2 enrichment (interaction score)
same,binding signal,PUM1 PUF domain R1-TRK,3.04 log2 enrichment (interaction score)
same,binding signal,PUM1 PUF domain R1-TKR,1.37 log2 enrichment (interaction score)
GGCUAGAACUAGUGGAUCCCCCGGCGCCCGGCGGCUCGAGCCCGGGUAAGUGUAUAUAGUCUGCAUGCCGCCGGGCGCCAUGCCUGCAGGUCGACUCUAGAAAACAUG,binding signal,PUM1 PUF domain R4-LHR,4.01 log2 enrichment (interaction score)
same,binding signal,PUM1 PUF domain R4-PWA,5.17 log2 enrichment (interaction score)
same,binding signal,PUM1 PUF domain R4-PYR,7.09 log2 enrichment (interaction score)
GGCUAGAACUAGUGGAUCCCCCGGCGCCCGGCGGCUCGAGCCCGGGUAAGUGUUAAUAGUCUGCAUGCCGCCGGGCGCCAUGCCUGCAGGUCGACUCUAGAAAACAUG,binding signal,PUM1 PUF domain R5-GRL,2.5 log2 enrichment (interaction score)
GGCUAGAACUAGUGGAUCCCCCGGCGCCCGGCGGCUCGAGCCCGGGUAAGCGUAAAUAGUCUGCAUGCCGCCGGGCGCCAUGCCUGCAGGUCGACUCUAGAAAACAUG,binding signal,PUM1 PUF domain R8-PWV,2.69 log2 enrichment (interaction score)
same,binding signal,PUM1 PUF domain R8-VFR,4.1 log2 enrichment (interaction score)
same,binding signal,PUM1 PUF domain R8-LFW,2.4 log2 enrichment (interaction score)
GGCUAGAACUAGUGGAUCCCCCGGCGCCCGGCGGCUCGAGCCCGGGUAAGUGUACAUAGUCUGCAUGCCGCCGGGCGCCAUGCCUGCAGGUCGACUCUAGAAAACAUG,binding signal,PUM1 PUF domain R4-TRA,0.18 log2 enrichment (interaction score)
same,binding signal,PUM1 PUF domain R4-PYR,5.23 log2 enrichment (interaction score)
GGCUAGAACUAGUGGAUCCCCCGGCGCCCGGCGGCUCGAGCCCGGGUAAGUGUAAGUAGUCUGCAUGCCGCCGGGCGCCAUGCCUGCAGGUCGACUCUAGAAAACAUG,binding signal,PUM1 PUF domain R3-GCD,3.94 log2 enrichment (interaction score)
same,binding signal,PUM1 PUF domain R3-VRE,4.15 log2 enrichment (interaction score)
same,binding signal,PUM1 PUF domain R3-LWM,5.54 log2 enrichment (interaction score)
same,binding signal,PUM1 PUF domain R3-RVK,2.53 log2 enrichment (interaction score)
same,binding signal,PUM1 PUF domain R3-SND,5.25 log2 enrichment (interaction score)
GGCUAGAACUAGUGGAUCCCCCGGCGCCCGGCGGCUCGAGCCCGGGUAAGUGUAAAUCGUCUGCAUGCCGCCGGGCGCCAUGCCUGCAGGUCGACUCUAGAAAACAUG,binding signal,PUM1 PUF domain R1-RWV,3.55 log2 enrichment (interaction score)
same,binding signal,PUM1 PUF domain R1-KRV,3.51 log2 enrichment (interaction score)
same,binding signal,PUM1 PUF domain R1-TKR,6.21 log2 enrichment (interaction score)
